# Rows were chosen to be rich in hits. Some 2.9% of all compounds tested hit in one or more screens of this group.
# ATXN viability: cell viability loss in ATXN counter-screen; Potency, µM (series often up to 56.7 µM), usual class: cytotoxic; AID 651635; S2 cells (HEK-293 line with an ATXN2-luciferase reporter) viability, CellTiter-Fluor protease fluorescence, 24 h; 400,000 compounds, 0.49% hits; further: nearly all actives have a fitted effect of over 40% in size
# ATXN2 expr inh: reduces ATXN2 reporter expression in HEK-293 cells. 360,000 compounds, 0.72% hits. Potency, µM (doses to about 57 µM), inactives show top-dose activity change, negative = inhibition, usual class: inhibitors. AID 1745845. HEK-293 ATXN2-luciferase reporter, luminescence, 24 h; further: on the % scale 0 is the no-effect control and ±100 the full control effect; nearly all actives have a fitted effect of over 55% in size
#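 ATXN2-luciferase reporter cells (luciferase flanked by upstream and downstream ATXN2 gene portions) were treated 24 h at 37 °C with compounds at up to 57 uM. SteadyGlo luminescence gave expression; GF-AFC fluorescence gave viability.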
# A549 tox: kills or reduces viability of A549 cells in Nrf2 counter-screen; A549 ARE-Fluc cells, CellTiter-Fluor viability, 18-24 h; Potency, µM (series often up to 46 µM), inactives show top-dose activity change, negative = cytotoxicity, hits mostly inhibitors; 390,000 compounds, 0.16% hits; further: on the % scale 0 is the no-effect control and ±100 the full control effect
#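 A549 ARE-Fluc cells in 5% FBS OPTI-MEM, 5000 cells/well, rested 2 h then exposed to compounds in concentration-response for 18-24 h at 37 °C. Viability by CellTiter-Fluor fluorescence (Ex 405/Em 525) after 30 min; luciferase luminescence (BugLite, 15 min, RT) read afterwards.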
# Nrf2 ARE act: Nrf2 pathway activation. AID 624171. 410,000 compounds, 0.31% hits. Potency, µM (series often up to 46.1 µM), for inactives: at the top dose activation, actives largely listed as activators. AREc32 ARE-luciferase reporter (MCF7-derived line), luminescence, 24 h; further: % of control where 0% means no effect; nearly all actives have a fitted effect of over 65% in size
#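 Reporter line AREc32 (ARE-Fluc), seeded overnight in OPTI-MEM with 5% FBS; compound pin-transferred, 24 hr at 37 deg C, 5% CO2; luminescent read-out.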
# Nrf2 inh: blocks Nrf2 signaling | A549 ARE-Fluc reporter, luciferase luminescence, 18-24 h | Potency, µM (series often up to 46 µM), inactives show at the highest dose activity change, negative = inhibition, hits mostly inhibitors | 360,000 compounds, 2.1% hits | AID 504444; further: on the % scale 0 is the no-effect control and ±100 the full control effect; nearly all actives have a fitted effect of over 60% in size
#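 Nrf2 activity is the BugLite luminescence, read 15 min after reagent at room temperature, following CellTiter-Fluor cytotoxicity readout (30 min, 37C). Compound titrations were applied for 18-24 h to 5000 A549 ARE_Fluc cells/well in 5% FBS OPTI-MEM.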
# * hit, by the source's call; i = inactive; u = inconclusive; x = no result shown. The call rests on the fitted dose curve; in most records, active means well fitted curve in the direction sought with a large enough effect; inconclusive means small, poorly fitted or top-dose-only effect, or another doubt; inactive means no such curve, though single readings can be large; an effect the other way counts as inactive or inconclusive. Potency means the concentration at half of the fitted maximal effect.
SMILES,ATXN viability,ATXN2 expr inh,A549 tox,Nrf2 ARE act,Nrf2 inh
CCOC(=O)c1ccc2c(c1)n(CC)c(/C=C/Nc1ccccc1)[n+]2CC,11.2µM*,u,-11.7%,-0.3%,24.5%
NS(=O)(=O)c1ccc(Cc2ncc(C(F)(F)F)cc2Cl)s1,i,-6.5%,u,11.6%,20.6µM*
Oc1ccc(N=Nc2ccc3c(c2)OCCO3)c2ncccc12,x,x,u,11.2%,18.4µM*
COC(=O)Cn1c(=O)c2cccn2c2cccnc21,x,x,19.9%,5.2%,1.9%
COc1cccc(CNc2ncnc3sc(C(=O)N4CCOCC4)c(C)c23)c1OC,i,x,x,x,x
C=CC[C@H](CC(=O)N(CCO)Cc1ccccc1)C(=O)NC[C@H](OC(=O)[C@@H](CC=C)Cc1ccc(F)cc1)c1ccccc1,25.1µM*,u,u,-4.7%,18.4µM*
CCOC(=O)/C(=C/c1ccc(OC(F)F)cc1)C1=Nn2c(nnc2-c2ccc(Cl)cc2)SC1,7.94µM*,10µM*,u,u,u
Cc1c(Cl)cccc1NC(=O)NCCOCCn1c(=O)oc2ccccc21,i,-20.6%,1.8%,-0.9%,-26.3%
CCCCC(=O)N1C/C=C\C(c2ccc(OC)cc2)N(Cc2ccc(F)cc2)C(=O)C1Cc1ccccc1 (configuration not stated),x,x,-20.6%,x,23.1µM*
CC(C)c1cc(C(C)C)c(S(=O)(=O)Nc2cccc3cccnc23)c(C(C)C)c1,x,x,11.0%,x,u
CCn1ccc(=N)cc1,i,0.3%,-16.4%,-0.4%,x
O=C(Nc1ccccn1)c1csc2c1CCCC2,i,56.7%,10.8%,5.01µM*,u
O=C(Nc1ccc(Cl)c(-c2nc3ccccc3o2)c1)c1cccc2c(Cl)cccc12,i,12.1%,-5.6%,1.4%,12.8%
Cc1cc(C(=O)CSc2nc3ccc(Cl)cc3[nH]2)c(C)n1C,i,6.1%,-10.3%,0.8%,-7.2%
CCCN(CCC)S(=O)(=O)c1ccc2c(c1)CCCN2C(C)=O,i,6.3%,8.3%,-0.2%,-7.9%
Cc1ccc(NC(=O)c2cc(CC(C)C)nc3ccccc23)cc1,i,-5.2%,4.0%,-2.5%,5.8µM*
Cc1[nH]c2ccccc2c1SCc1nnc(SCc2ccccc2)n1C,i,-9.9%,3.3%,-1.0%,25.9µM*
CC(NC(=O)c1cccnc1)c1nnc2n1CCN(Cc1ccc(-c3ccccc3)cc1)CC2 (configuration not stated),i,x,x,x,x
COc1ccc(-c2ccc3oc(-c4ccc(OC)cc4)c(C#CCO)c3c2)cc1,u,-36.4%,-15.4%,2.6%,8.2µM*
CC(=O)OCC(=O)[C@@]1(O)CC[C@H]2[C@@H]3CCC4=CC(=O)CC[C@]4(C)[C@H]3C(=O)C[C@@]21C,i,1.4%,-0.7%,0.3%,-6.0%
Cc1ccc(NC(=O)Cn2c(=O)n(-c3ccc(C)cc3)c(=O)c3ccc(C(=O)NCc4ccccc4Cl)cc32)cc1,u,-3.8%,-15.1%,-0.9%,u
Cc1cccc(N2CCN(c3ccc(C(=O)O)cc3NC(=O)c3cccc(Cl)c3)CC2C)c1 (configuration not stated),i,6.1%,8.9%,6.4%,-8.5%
Cc1ccc(C)c(S(=O)(=O)c2cn(Cc3ccccc3)c3cc(N4CCCC4)c(F)cc3c2=O)c1,x,x,-20.1%,-0.1%,u
C=CCSc1nc2ccccc2n1C(=O)/C=C/c1ccc(OC)c(OC)c1,10µM*,14.1µM*,u,u,u
Cc1cccc(N2CCN(CC(=O)Nc3ccccc3[N+](=O)[O-])CC2)c1C,i,-1.8%,-11.1%,-0.3%,20.6µM*
COc1cccc(NC(=S)NNC(=O)C(C)n2nc(C)c([N+](=O)[O-])c2C)c1 (configuration not stated),i,-5.5%,6.5%,0.2%,x
CCOc1ccc(C(=O)NCc2cccs2)cc1,i,29.0%,-1.6%,1.7%,u

# Screening results from PubChem BioAssay.
